Assay results taken from PubChem BioAssay (Tox21).
Results filed as inconclusive are left out. A call without a number means that no potency is given here. Active and inactive are the calls of the source. The call rests on the fitted dose curve; in most records, active means well fitted cell-killing curve with a large enough effect in the repeat runs; inconclusive means weak or mixed curves; inactive means flat fitted curve, though single readings scatter.

Assay: qHTS RealTime-Glo MT Cell Viability Assay in HepG2 cells - 16 hour (AID 1224885); further: nearly all actives have a fitted effect of over 50% in size
Conditions: RealTime-Glo luminescence; series mostly up to 76.8 µM
Source text: U.S. Tox21 Program National Center for Advancing Translational Sciences [NCATS] NIH Chemical Genomics Center [NCGC] U.S. Environmental Protection Agency [EPA] National Institutes of Environmental Health Sciences [NIEHS] National Toxicology Program [NTP] U.S. Food and Drug Administration [FDA] Tox21 Assay Overview: Measure of cell viability is critical in the cell-base assay. Analysis of cell viability is necessary for the characterization of cell responses to cytotoxic drugs and environmental stress. A RealTime-Glo MT Cell Viability Assay to monitor cell viability in real time of continues cell culture during 40 hours of compound treatment was used to screen Tox21 10K library compounds in HepG2 cells. The RealTime-Glo MT Cell Viability Assay is a nonlytic, homogeneous, bioluminescent method to measure cell viability in real time using a simple, plate-based method. The assay involves adding NanoLuc luciferase and a cell-permeant prosubstrate to cells in culture. Viable cells reduce the proprietary prosubstrate to generate a substrate for NanoLuc luciferase. This substrate diffuses from cells into the surrounding culture medium, where it is rapidly used by the NanoLuc Enzyme to produce a luminescent signal. The signal correlates with the number of viable cells, making the assay well suited for cytotoxicity studies.
Tox21 Assay Protocol Summary: The mixture of HepG2 cell suspension and reagents were dispensed at 600cells/6 ul/well in 1536-well tissue culture treated black solid bottom plates using a Multidrop dispenser. After the assay plates were incubated at a 37 C/5% CO2 incubator for 5 hours, 23 nL of compounds dissolved in DMSO, positive and negative controls was transferred to the assay plate by a pintool work station. The plates were incubated at 37 C for 40 hours. The luminescence intensity were measured at 0h, 8h, 16h, 24h, 32h and 40h time points using ViewLux plate reader during compound treatment.
Potency means the concentration at half of the fitted maximal effect.

Question: For `CC(=O)[O-].CC(=O)[O-].CC(=O)[O-].[Cr+3]`, which Potency is on record?
Answer: The Potency was “inactive”.

Question: Which Potency does the source give for `CCCC[N+]1(C)CCCC1` (tested in a mixture with another compound) here?
Answer: The Potency was “inactive”.

Question: With `COc1c2c(cc3c1OCO3)CCN(C)C2` as the molecule, how does the Potency read?
Answer: The Potency was “inactive”.

Question: Which Potency does the source give for `[Cl-].[Cl-].[Sn+2]` here?
Answer: The Potency was “inactive”.

Question: With `S=C=Nc1ccccc1` as the molecule, how does the Potency read?
Answer: Its Potency is “inactive”.

Question: For `CC(C)N(C(=O)SC/C(Cl)=C/Cl)C(C)C`, which Potency is on record?
Answer: Its Potency is “inactive”.

Question: For `[Cl-].[Cl-].[Cl-].[Yb+3]`, which Potency is on record?
Answer: The Potency was “inactive”.

Question: With `CCOP(=O)(OCC)Oc1cc(C)nc(C(C)C)n1` as the molecule, how does the Potency read?
Answer: Its Potency is “inactive”.

Question: With `CCCCCCC[CH2][Sn]([Cl])([Cl])[CH2]CCCCCCC` as the molecule, how does the Potency read?
Answer: Its Potency is “inactive”.

Question: For `O.O.O.O.O.O.O=S(=O)([O-])[O-].[Ni+2]`, which Potency is on record?
Answer: The Potency was “inactive”.

Question: Which Potency does the source give for `CN` here?
Answer: Its Potency is “inactive”.

Question: With `CC(=O)O.CC(=O)O.CC(=O)O.CC(=O)O.CC(=O)O.CC(=O)O.CC(=O)O.O.O.[Cr].[Cr].[Cr]` as the molecule, how does the Potency read?
Answer: The Potency was “inactive”.

Question: Which Potency does the source give for `O=C(NC(=O)c1ccccc1Cl)Nc1ccc(OC(F)(F)F)cc1` here?
Answer: The Potency was “inactive”.

Question: For `O=C1C[C@@H]2OCC=C3CN4CC[C@]56c7ccccc7N1[C@H]5[C@H]2[C@H]3C[C@H]46`, which Potency is on record?
Answer: Its Potency is “inactive”.

Question: For `CSC(=O)c1c(C(F)F)nc(C(F)(F)F)c(C(=O)SC)c1CC(C)C`, which Potency is on record?
Answer: The Potency was “inactive”.

Question: Which Potency does the source give for `CC[C@]1(O)CC[C@H]2[C@@H]3CCC4=CCCC[C@@H]4[C@H]3CC[C@@]21C` here?
Answer: The Potency was “inactive”.

Question: With `CC(=O)[O-].CC(=O)[O-].CC(=O)[O-].[Sb+3]` as the molecule, how does the activity change, negative = cytotoxic read?
Answer: Its activity change, negative = cytotoxic is -7.09% [at 2.72 µM] (inactive).

Question: For `CC(C)C(Nc1ccc(C(F)(F)F)cc1Cl)C(=O)OC(C#N)c1cccc(Oc2ccccc2)c1` (stereo not given), which Potency is on record?
Answer: The Potency was “inactive”.

Question: Which Potency does the source give for `CCC[CH2][Sn]([CH2]CCC)([CH2]CCC)[CH2]CCC` here?
Answer: Its Potency is 6.92 µM (active).

Question: Which Potency does the source give for `N#Cc1c[nH]cc1-c1cccc2c1OC(F)(F)O2` here?
Answer: The Potency was “inactive”.

Question: For `CCCCCCCc1ccc(O)cc1`, which Potency is on record?
Answer: The Potency was “inactive”.

Question: With `O=[N+]([O-])C(Br)Br` as the molecule, how does the Potency read?
Answer: Its Potency is “inactive”.

Question: For `CO/N=C(\C(=O)OC)c1ccccc1CO/N=C(\C)c1cccc(C(F)(F)F)c1`, which Potency is on record?
Answer: Its Potency is “inactive”.

Question: Which Potency does the source give for `CNC(C)(C)Cc1ccccc1` here?
Answer: Its Potency is “inactive”.

Question: For `CC(C)NCC(O)c1ccccc1Cl` (stereo not given), which Potency is on record?
Answer: The Potency was “inactive”.

Question: Which Potency does the source give for `Nc1c(Cl)c(Cl)c(Cl)c(Cl)c1Cl` here?
Answer: The Potency was “inactive”.

Question: With `C[C@@H]1CC2=CC(=O)CC[C@@H]2[C@H]2CC[C@@]3(C)[C@@H](CC[C@]3(C)O)[C@@H]21` as the molecule, how does the Potency read?
Answer: Its Potency is “inactive”.

Question: With `CN(C)CCc1c[nH]c2ccccc12` as the molecule, how does the Potency read?
Answer: Its Potency is “inactive”.

Question: Which Potency does the source give for `CNC(=O)O/N=C(\C)C(C)S(C)(=O)=O` (stereo not given) here?
Answer: Its Potency is “inactive”.

Question: For `Nc1nc(N)c(N)c(N)n1`, which Potency is on record?
Answer: The Potency was “inactive”.

Question: Which Potency does the source give for `COP(=S)(OC)Oc1nc(Cl)c(Cl)cc1Cl` here?
Answer: The Potency was “inactive”.

Question: For `CN/C(=N\[N+](=O)[O-])NCc1cnc(Cl)s1`, which Potency is on record?
Answer: The Potency was “inactive”.

Question: With `O=C(NC(=O)c1c(F)cccc1F)Nc1ccc(Oc2ccc(C(F)(F)F)cc2Cl)cc1F` as the molecule, how does the Potency read?
Answer: The Potency was “inactive”.

Question: For `COC(=O)c1cc(Oc2ccc(Cl)cc2Cl)ccc1[N+](=O)[O-]`, which Potency is on record?
Answer: Its Potency is “inactive”.

Question: Which Potency does the source give for `ClC1=C(Cl)[C@]2(Cl)[C@H]3[C@H]([C@@H]4C=C[C@H]3C4)[C@@]1(Cl)C2(Cl)Cl` here?
Answer: The Potency was 49 µM (active).

Question: For `CCOP(=S)(OCC)Oc1cc(C)nc(N(CC)CC)n1`, which Potency is on record?
Answer: Its Potency is “inactive”.

Question: With `CN=C=O` as the molecule, how does the Potency read?
Answer: Its Potency is “inactive”.

Question: For `CCNc1nc(NC(C)C(C)C)nc(SC)n1` (stereo not given), which Potency is on record?
Answer: Its Potency is “inactive”.

Question: With `CC(Cl)CCl` (stereo not given) as the molecule, how does the Potency read?
Answer: The Potency was “inactive”.

Question: For `C[C@H]1[C@H](c2ccc(Cl)cc2)SC(=O)N1C(=O)NC1CCCCC1`, which Potency is on record?
Answer: Its Potency is “inactive”.
